Source: PubChem BioAssay AID1159580 (chemical genetic matrix, 2015)
“And” between values parts separate entries of the source, which are not always exact repeats. Identical values can stand only once. Out of some 5,500 compounds screened, about 2,000 (36%) were called active. About 18% were inconclusive and are not listed. Cut-off read from the data, not from the text of the source: active = normalized growth mostly below about 0.91 (no sharp cut-off); inconclusive = no clear call, values can overlap the other calls; inactive = mostly above about 0.92. The list shows a part of the results.

Assay: chemical genetic growth profiling, strain panel (AID 1159580);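 note: tested at 20 µM; growth read once vehicle control cultures reached saturation at 30 °C; 1 = growth at the plate median or of vehicle wells; lower values mean less growth of the strain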
Settings: S. cerevisiae deletion strains, growth OD

Measured: normalized growth

COc1ccc(C[C@H](N)C(=O)N[C@@H]2[C@@H](CO)OC(n3cnc4c(N(C)C)ncnc43)[C@@H]2O)cc1 (stereo partly specified)
inactive: locus YAL013W, strain DEP1, hits give low values 1.01 | locus YAL021C, strain ccr4, hits give low values 0.977 | locus YAL026C, strain drs2, hits give low values 0.996 | locus YAL030W, strain snc1, hits give low values 0.996 | locus YBL061C, strain skt5, hits give low values 0.996 | locus YBR009C, strain hhf1, hits give low values 0.988 | locus YBR021W, strain FUR4, hits give low values 1 | locus YBR023C, strain chs3, hits give low values 0.986 | locus YBR171W, strain sec66, hits give low values 0.976 | locus YBR229C, strain ROT2, hits give low values 1.01 | locus YBR231C, strain swc5, hits give low values 0.994 | locus YBR279W, strain paf1, hits give low values 0.992 | locus YCL011C, strain gbp2, hits give low values 1 | locus YCL016C, strain dcc1, hits give low values 1.01 | locus YCL029C, strain bik1, hits give low values 1.02 | locus YCL069W, strain vba3, hits give low values 0.992 | locus YCR088W, strain abp1, hits give low values 0.992 | locus YDL005C, strain med2, hits give low values 0.995 | locus YDL035C, strain GPR1, hits give low values 1 | locus YDL040C, strain nat1, hits give low values 1.01 | locus YDL074C, strain BRE1, hits give low values 0.988 | locus YDL101C, strain DUN1, hits give low values 1.01 | locus YDL134C, strain PPH21, hits give low values 1 | locus YDL185W, strain tfp1, hits give low values 1.02 | locus YDL192W, strain arf1, hits give low values 1.02 | locus YDR001C, strain nth1, hits give low values 0.982 | locus YDR069C, strain doa4, hits give low values 0.981 | locus YDR101C, strain arx1, hits give low values 1.02 | locus YDR137W, strain rgp1, hits give low values 1.01 | locus YDR150W, strain NUM1, hits give low values 1 | locus YDR159W, strain sac3, hits give low values 0.981 | locus YDR162C, strain NBP2, hits give low values 1.02 | locus YDR195W, strain ref2 0.969 | locus YDR297W, strain sur2, hits give low values 0.996 | locus YDR318W, strain mcm21, hits give low values 1.02 | locus YDR334W, strain swr1, hits give low values 0.977 | locus YDR335W, strain msn5, hits give low values 0.985 | locus YDR388W, hits give low values 1.02 | locus YDR392W, strain spt3, hits give low values 1.01 | locus YDR502C, strain sam2, hits give low values 1 | locus YEL003W, strain gim4, hits give low values 0.999 | locus YEL037C, strain rad23, hits give low values 1 | locus YEL061C, strain CIN8 (second series), hits give low values 0.99 | locus YEL061C, strain CIN8, hits give low values 1 | locus YER015W, strain faa2, hits give low values 0.991 | locus YER016W, strain bim1, hits give low values 1.01 | locus YER110C, hits give low values 1.02 | locus YER111C, strain swi4, hits give low values 0.977 | locus YER155C, strain BEM2 (second series), hits give low values 1.03 | locus YER155C, strain BEM2, hits give low values 1 | locus YER167W, strain BCK2, hits give low values 1.02 | locus YFR010W, strain ubp6, hits give low values 0.995 | locus YGL078C, strain dbp3, hits give low values 1.02 | locus YGL086W, strain mad1, hits give low values 1.02 | locus YGL167C, strain pmr1, hits give low values 1.01 | locus YGL173C, strain kem1, hits give low values 0.988 | locus YGL227W, strain vid30, hits give low values 0.992 | locus YGL240W, strain doc1, hits give low values 0.987 | locus YGL248W, strain PDE1, hits give low values 1.01 | locus YGL253W, strain hxk2, hits give low values 0.981 | locus YGR078C, strain PAC10, hits give low values 0.99 | locus YGR135W, strain pre9, hits give low values 1 | locus YGR229C, strain SMI1, hits give low values 0.996 | locus YGR252W, strain gcn5, hits give low values 1.06 | locus YHR013C, strain ard1, hits give low values 0.983 | locus YHR027C, strain rpn1, hits give low values 0.991 | locus YHR030C, strain SLT2, hits give low values 1.01 | locus YHR079C, strain IRE1 (second series), hits give low values 1.02 | locus YHR079C, strain IRE1, hits give low values 0.98 | locus YHR094C, strain hxt1, hits give low values 1.02 | locus YHR129C, strain ARP1, hits give low values 1.01 | locus YHR142W, strain chs7, hits give low values 1 | locus YHR200W, strain rpn10, hits give low values 1.03 | locus YIL066C, strain RNR3, hits give low values 1.02 | locus YIL073C, strain SPO22, hits give low values 1.06 | locus YIL125W, strain kgd1, hits give low values 1.01 | locus YIR030C, strain dcg1, hits give low values 1.02 | locus YJL092W, strain hpr5, hits give low values 0.988 | locus YJL095W, strain BCK1 (second series), hits give low values 1 | locus YJL095W, strain BCK1, hits give low values 0.997 and 0.996 | locus YJL115W, strain asf1, hits give low values 0.984 | locus YJL129C, strain trk1, hits give low values 0.987 | locus YJL134W, strain LCB3, hits give low values 1 | locus YJL154C, strain vps35, hits give low values 0.996 | locus YJL164C, strain tpk1, hits give low values 1.01 | locus YJL166W, strain qcr8, hits give low values 0.979 | locus YJL168C, strain set2, hits give low values 1.01 | locus YJL187C, strain SWE1 (second series), hits give low values 1.01 | locus YJL187C, strain SWE1, hits give low values 0.998 | locus YJR043C, strain POL32, hits give low values 0.995 | locus YJR066W, strain TOR1, hits give low values 0.937
